Drawing on PubChem BioAssay (EPA / NIEHS), this text covers outcome and AC50 for 17 molecules.

The source made the active and inactive calls. How the source made its calls: active means hit-call score of the fitted dose curve at least 0.9, where 1 is the maximum; inactive means score below 0.9.

Read-out in experiment [1]: TIMP metallopeptidase inhibitor 2 (TIMP2), TIMP2 (gene 7077)
Briefly: BSK_KF3CT_TIMP2: BioMAP Diversity Plus: KF3CT Assay for TIMP metallopeptidase inhibitor 2 (TIMP2) Biomarker Activity (AID 2283071). To be noted: primary human keratinocytes with fibroblasts; actives raise or lower the signal. In short, it runs like this: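 Co-culture of human primary keratinocytes and foreskin fibroblasts, measured 24 h after chemical dosing. TIMP-2 quantified by ELISA and fitted in both directions relative to DMSO. Cytotoxicity checked in parallel cultures by SRB total-protein staining.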

Read-out in experiment [2]: Transforming growth factor beta 1 (TGFb1), TGFB1 (gene 7040)
Put plainly: BSK_KF3CT_TGFb1: BioMAP Diversity Plus: KF3CT Assay for Transforming growth factor beta 1 (TGFb1) Biomarker Activity (AID 2283072). The note with it: primary human keratinocytes with fibroblasts; actives raise or lower the signal. The procedure, abridged:
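Human keratinocyte/foreskin fibroblast co-culture; TGF-b1 measured by ELISA 24 h after dosing, fitted bidirectionally versus DMSO. Cytotoxicity checked in parallel cultures by total protein (SRB staining, 560 nm).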

Read-out in experiment [3]: C-C motif chemokine 2 (Homo sapiens) (UniProt P13500)
Put plainly: BSK_KF3CT_MCP1: BioMAP Diversity Plus: KF3CT Assay for Monocyte Chemoattractant Protein 1 (MCP1/CCL2) Biomarker Activity (AID 2283073). To be noted: primary human keratinocytes with fibroblasts; actives raise or lower the signal. The procedure, abridged: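 Keratinocytes and foreskin fibroblasts were co-cultured, dosed with chemical, and sampled 24 h later. MCP-1 was quantified by ELISA, and the endpoint was analyzed with bidirectional fitting using DMSO as negative control.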

Read-out in experiment [4]: Matrix Metallopeptidase 9 (MMP9), MMP9 (gene 4318)
Put plainly: BSK_KF3CT_MMP9: BioMAP Diversity Plus: KF3CT Assay for Matrix Metallopeptidase 9 (MMP9) Biomarker Activity (AID 2283074).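 On AC50: MMP9 protein level quantified by ELISA in the co-culture.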 To be noted: primary human keratinocytes with fibroblasts; actives raise or lower the signal. The procedure, abridged:
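Keratinocyte plus foreskin fibroblast human primary skin co-culture was dosed with chemical and MMP-9 was quantified by ELISA 24 h later. Bidirectional curve fitting used DMSO as negative control and activity baseline.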

Read-out in experiment [5]: urokinase plasminogen activator (uPA), PLAU (gene 5328)
Briefly: BSK_KF3CT_uPA: BioMAP Diversity Plus: KF3CT Assay for urokinase plasminogen activator (uPA) Biomarker Activity (AID 2283075). The note with it: primary human keratinocytes with fibroblasts; actives raise or lower the signal. The procedure, abridged:
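Human keratinocyte plus foreskin fibroblast primary co-culture exposed to chemical for 24 h. uPA levels were quantified by ELISA, and activity was fitted bidirectionally against a DMSO negative-control baseline.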

Read-out in the next experiment: CD40, CD40 (gene 958)
Briefly: BSK_LPS_CD40: BioMAP Diversity Plus: LPS Assay for CD40 Biomarker Activity (AID 2283076). The note with it: primary human HUVEC with PBMC; actives raise or lower the signal. The procedure, abridged:
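CD40 signal, measured by ELISA, is fitted in both directions relative to DMSO vehicle. The system is an LPS-driven human vascular primary co-culture of endothelial cells and PBMC, sampled 24 h after compound addition.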

Read-out in experiment [6]: E-selectin (Homo sapiens) (UniProt P16581)
Put plainly: BSK_LPS_Eselectin: BioMAP Diversity Plus: LPS Assay for Eselectin Biomarker Activity (AID 2283077). The note with it: primary human HUVEC with PBMC; actives raise or lower the signal. The procedure, abridged: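 Signal of E-selectin, detected by ELISA, served as the endpoint; cells were umbilical vein endothelium with PBMC, read 24 h after treatment. DMSO defined baseline, and both increases and decreases were fitted.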

Read-out in experiment [7]: Interleukin-8 (IL8), CXCL8 (gene 3576)
Briefly: BSK_LPS_IL8: BioMAP Diversity Plus: LPS Assay for Interleukin-8 (IL8) Biomarker Activity (AID 2283078). To be noted: primary human HUVEC with PBMC; actives raise or lower the signal. In short, it runs like this: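 Endothelial cells and PBMC from human donors are co-cultured, treated with chemicals and LPS, then assayed for IL-8 by ELISA after 24 h. Parallel SRB staining (0.1% SRB after 10% TCA fixation, 560 nm) flags cytotoxicity.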

A short description of experiment [8]: BSK_LPS_SRB: Viability Assessment in the BioMAP Diversity Plus: LPS Assay (AID 2283079).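 Further: total protein by sulforhodamine B absorbance as a cytotoxicity measure; measured one day after compound addition.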 The note with it: primary human HUVEC with PBMC. The procedure, abridged: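 Overt cytotoxicity was gauged by sulforhodamine B total-protein staining in a primary human vascular endothelial and mononuclear cell co-culture 24 h post-dosing. Activity was fitted in both directions relative to DMSO.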

Read-out in experiment [9]: Interleukin-1 alpha (IL1a), IL1A (gene 3552)
Put plainly: BSK_KF3CT_IL1a: BioMAP Diversity Plus: KF3CT Assay for Interleukin-1 alpha (IL1a) Biomarker Activity (AID 2283070). To be noted: primary human keratinocytes with fibroblasts; actives raise or lower the signal. The procedure, abridged:
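Human keratinocyte plus foreskin fibroblast primary co-culture, sampled 24 h after chemical dosing. IL-1a measured by ELISA; responses fitted bidirectionally against DMSO baseline (negative control), so gain or loss of signal both count.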

Sequence of E-selectin (Homo sapiens) (P16581 whole entry, looked up): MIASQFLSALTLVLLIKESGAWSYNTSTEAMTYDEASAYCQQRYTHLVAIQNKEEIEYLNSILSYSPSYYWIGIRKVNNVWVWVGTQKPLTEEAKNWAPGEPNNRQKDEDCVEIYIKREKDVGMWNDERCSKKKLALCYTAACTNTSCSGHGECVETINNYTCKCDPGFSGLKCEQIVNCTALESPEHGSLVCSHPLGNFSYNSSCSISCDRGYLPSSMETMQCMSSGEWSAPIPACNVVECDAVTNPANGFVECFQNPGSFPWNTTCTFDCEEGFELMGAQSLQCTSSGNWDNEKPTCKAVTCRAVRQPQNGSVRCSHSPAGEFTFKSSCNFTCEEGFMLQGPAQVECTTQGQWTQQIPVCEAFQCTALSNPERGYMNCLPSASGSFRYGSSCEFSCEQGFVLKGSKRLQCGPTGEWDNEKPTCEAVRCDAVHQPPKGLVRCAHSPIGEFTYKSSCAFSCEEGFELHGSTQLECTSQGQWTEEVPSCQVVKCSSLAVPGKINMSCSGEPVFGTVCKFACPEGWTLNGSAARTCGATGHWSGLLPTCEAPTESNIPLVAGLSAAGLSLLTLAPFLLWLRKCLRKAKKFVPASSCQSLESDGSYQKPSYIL

With `CC(C)=CC1C(C(=O)OCN2C(=O)C3=C(CCCC3)C2=O)C1(C)C` (stereo not drawn), the outcome in experiment [1], in experiment [2], in experiment [3], in experiment [5] and in [8] was inactive. Besides, the AC50 in experiment [4] is 3.97 µM (active); with CD40, CD40 (gene 958), 11.4 µM (active); in experiment [6] it was 35.1 µM (active); in experiment [7], 26.9 µM (active).

In the case of `CC(C)N(C(=O)SCC(Cl)=C(Cl)Cl)C(C)C`, the AC50 is 30.5 µM (active) in experiment [9]; 36.4 µM (active) in experiment [1]; 30.5 µM (active) in [3]; 36.6 µM (active) in [4]; 32.6 µM (active) in experiment [5]; 29.9 µM (active) in the experiment with CD40, CD40 (gene 958). Moreover, the AC50 in [6] is 31.6 µM (active); in [7] it was 29.5 µM (active); in experiment [8], 29.1 µM (active). For the same molecule, in [2], the outcome was inactive.

On to `CN(C)NC(=O)CCC(=O)O`, for which the outcome in experiment [9], in experiment [1], in experiment [2], in experiment [3], in [4] and in [5] was inactive. The outcome in the experiment with CD40, CD40 (gene 958) is “inactive”; in experiment [6], “inactive”; in [7] it was “inactive”; in experiment [8], “inactive”.

With `CNC(=O)ON=C(SC)C(=O)N(C)C`, the outcome in experiment [9], in experiment [1], in [2], in experiment [3], in [4] and in [5] was inactive. The outcome in the experiment with CD40, CD40 (gene 958) is “inactive”; in [6], “inactive”; in [7], “inactive”; in [8], “inactive”.

In the case of `CON=C(C(=O)OC)c1ccccc1CON=C(C)c1cccc(C(F)(F)F)c1`, the outcome in experiment [9], in [1], in experiment [2] and in [5] was inactive. Also, the AC50 in [3] is 6.61 µM (active); in experiment [4], 3.97 µM (active); in the experiment with CD40, CD40 (gene 958) it was 13.5 µM (active); in experiment [6] it was 0.25 µM (active); in [7] it was 3.35 µM (active); in [8], 6.96 µM (active).

Turning to `CCc1cccc(CC)c1N(COC)C(=O)CCl`, the result in experiment [9], in experiment [1], in experiment [2], in experiment [3], in [5] and in experiment [7] was inactive. In addition, the AC50 is 20 µM (active) in [4]; 13.8 µM (active) in the experiment with CD40, CD40 (gene 958); 33.8 µM (active) in experiment [6]; 3.97 µM (active) in experiment [8].

With `S=C1NCCN1`, the outcome in experiment [9], in experiment [1], in experiment [2], in experiment [3], in [4] and in experiment [5] was inactive. Besides, the outcome is “inactive” with CD40, CD40 (gene 958); “inactive” in [6]; “inactive” in [7]; “inactive” in [8].

As for `CSc1nc(NC(C)C)nc(NC(C)C)n1`, the result in experiment [9], in experiment [1], in experiment [2], in experiment [3], in experiment [4] and in experiment [5] was inactive. Besides, the outcome in the experiment with CD40, CD40 (gene 958) was “inactive”; in experiment [6], “inactive”; in experiment [7], “inactive”; in experiment [8] it was “inactive”.

`CCC(=NOC/C=C/Cl)C1=C(O)CC(C2CCOCC2)CC1=O` (stereo not drawn): the outcome in [1] was “inactive”; in experiment [2] it was “inactive”; in experiment [3], “inactive”; in [4] it was “inactive”; in [5], “inactive”; in the experiment with CD40, CD40 (gene 958), “inactive”. For the same molecule, the result in experiment [6], in [7] and in experiment [8] was inactive.

With `CN(C)C(=O)Nc1cccc(C(F)(F)F)c1`, the outcome in experiment [9], in experiment [1], in [2], in experiment [3], in [4] and in experiment [5] was inactive. In addition, the outcome with CD40, CD40 (gene 958) was “inactive”; in [6] it was “inactive”; in experiment [7], “inactive”; in experiment [8], “inactive”.

Regarding `CCOP(=S)(OCC)Oc1ccc2c(C)c(Cl)c(=O)oc2c1`, the AC50 in experiment [9] was 14.4 µM (active). Moreover, the outcome was “inactive” in experiment [1]; “inactive” in [2]; “inactive” in experiment [3]; “inactive” in [4]; “inactive” in [5]; “inactive” in the experiment with CD40, CD40 (gene 958). In addition, the result in experiment [6], in experiment [7] and in experiment [8] was inactive.

For the molecule `CC(COc1ccc(Oc2ccccc2)cc1)Oc1ccccn1` (stereo not drawn), the outcome in experiment [9], in [1], in experiment [2], in [3], in experiment [4] and in experiment [5] was inactive. For the same molecule, the result in experiment [6], in experiment [7] and in experiment [8] was inactive. Further, in the experiment with CD40, CD40 (gene 958), the AC50 is 20 µM (active).

`CCC(=O)Nc1ccc(Cl)c(Cl)c1`: the result in experiment [9], in experiment [1], in experiment [2], in experiment [3], in [4] and in experiment [5] was inactive. In addition, the outcome with CD40, CD40 (gene 958) is “inactive”; in [6] it was “inactive”; in experiment [7], “inactive”; in experiment [8], “inactive”.

With `CCOP(=S)(OCC)OC(Cl)C(Cl)(Cl)Cl` (stereo not drawn), the result in [9], in [1], in experiment [2], in [3], in experiment [4] and in experiment [5] was inactive. In addition, the outcome in the experiment with CD40, CD40 (gene 958) is “inactive”; in experiment [6] it was “inactive”; in experiment [7], “inactive”; in [8], “inactive”.

In the case of `CCOP(=S)(OCC)SCCSCC`, the outcome is “inactive” in [9]; “inactive” in experiment [1]; “inactive” in experiment [2]; “inactive” in [3]; “inactive” in [4]; “inactive” in the experiment with CD40, CD40 (gene 958). For the same molecule, the result in experiment [6], in experiment [7] and in [8] was inactive. Further, the AC50 in experiment [5] was 29.4 µM (active).

As to `O=c1ccc(=O)[nH][nH]1`, the result in experiment [9], in [1], in experiment [2], in experiment [3], in experiment [4] and in experiment [5] was inactive. In addition, the outcome is “inactive” in the experiment with CD40, CD40 (gene 958); “inactive” in experiment [6]; “inactive” in [7]; “inactive” in experiment [8].

For the molecule `COP(=O)(OC)OC(Br)C(Cl)(Cl)Br` (stereo not drawn), the AC50 in experiment [9] was 27.1 µM (active); in [1], 31.3 µM (active); in [2] it was 32.3 µM (active); in experiment [3], 31.1 µM (active); in experiment [4] it was 30.4 µM (active); in [5] it was 36.9 µM (active). The AC50 in the experiment with CD40, CD40 (gene 958) was 19.4 µM (active); in experiment [6], 32.3 µM (active); in experiment [7] it was 30.8 µM (active); in [8], 26 µM (active).
